Measurements from PubChem BioAssay AID1159580 (chemical genetic matrix, 2015).
Hit rate of the full screen: of about 5,500 compounds, about 2,000 (36%) were called active. Not shown: some 18% with an inconclusive outcome. No stated cut-off is given here; in the data, active means normalized growth mostly below about 0.91 (no sharp cut-off); inconclusive means no clear call, values can overlap the other calls; inactive means mostly above about 0.92. The list shows a part of the results.

Test: chemical genetic growth profiling, strain panel (AID 1159580);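 further: tested at 20 µM; growth read once vehicle control cultures reached saturation at 30 °C; 1 = growth at the plate median or of vehicle wells; lower values mean less growth of the strain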
Settings: growth OD

Measured: normalized growth

C/C=C1\[C@H]2C=C(C)C[C@]1(N)c1ccc(=O)[nH]c1C2
inactive: S. cerevisiae deletion strains, locus YJR075W, strain HOC1, hits give low values 0.997 | S. cerevisiae deletion strains, locus YKL009W, strain mrt4, hits give low values 1.01 | S. cerevisiae deletion strains, locus YKL068W, hits give low values 1.01 | S. cerevisiae deletion strains, locus YKL085W, strain MDH1 (second series), hits give low values 1 | S. cerevisiae deletion strains, locus YKL085W, strain MDH1, hits give low values 1 | S. cerevisiae deletion strains, locus YKL160W, strain elf1, hits give low values 0.989 | S. cerevisiae deletion strains, locus YKL190W, strain CNB1, hits give low values 1.01 | S. cerevisiae deletion strains, locus YKR001C, strain vps1, hits give low values 1.03 | S. cerevisiae deletion strains, locus YKR026C, strain gcn3, hits give low values 1.02 | S. cerevisiae deletion strains, locus YKR091W, strain srl3, hits give low values 1.02 | S. cerevisiae deletion strains, locus YLL001W, strain dnm1, hits give low values 1.02 | S. cerevisiae deletion strains, locus YLL026W, hits give low values 1.01 | S. cerevisiae deletion strains, locus YLL041C, strain sdh2, hits give low values 1.02 | S. cerevisiae deletion strains, locus YLR027C, strain aat2, hits give low values 1.02 | S. cerevisiae deletion strains, locus YLR039C, strain RIC1, hits give low values 1.05 | S. cerevisiae deletion strains, locus YLR058C, strain SHM2, hits give low values 1.01 | S. cerevisiae deletion strains, locus YLR102C, strain apc9, hits give low values 1.02 | S. cerevisiae deletion strains, locus YLR113W, strain HOG1, hits give low values 1.01 | S. cerevisiae deletion strains, locus YLR221C, strain rsa3, hits give low values 1.01 | S. cerevisiae deletion strains, locus YLR258W, strain gsy2, hits give low values 1.03 | S. cerevisiae deletion strains, locus YLR262C, strain YPT6 (second series), hits give low values 1.01 | S. cerevisiae deletion strains, locus YLR262C, strain YPT6, hits give low values 1.05 | S. cerevisiae deletion strains, locus YLR268W, strain sec22, hits give low values 0.992 | S. cerevisiae deletion strains, locus YLR320W, strain mms22, hits give low values 1.04 | S. cerevisiae deletion strains, locus YLR330W, strain CHS5, hits give low values 1.01 | S. cerevisiae deletion strains, locus YLR342W, strain FKS1 (second series), hits give low values 1.04 | S. cerevisiae deletion strains, locus YLR342W, strain FKS1, hits give low values 1.02 | S. cerevisiae deletion strains, locus YLR357W, strain rsc2, hits give low values 1.06 | S. cerevisiae deletion strains, locus YLR370C, strain arc18, hits give low values 1.02 | S. cerevisiae deletion strains, locus YLR371W, strain rom2, hits give low values 1.01 | S. cerevisiae deletion strains, locus YLR384C, strain iki3, hits give low values 1.02 | S. cerevisiae deletion strains, locus YLR418C, strain cdc73, hits give low values 1.02 | S. cerevisiae deletion strains, locus YML016C, strain PPZ1, hits give low values 1 | S. cerevisiae deletion strains, locus YML032C, strain rad52, hits give low values 1.01 | S. cerevisiae deletion strains, locus YML120C, strain ndi1, hits give low values 1.02 | S. cerevisiae deletion strains, locus YML124C, strain tub3, hits give low values 1.01 | S. cerevisiae deletion strains, locus YMR058W, strain fet3, hits give low values 1.02 | S. cerevisiae deletion strains, locus YMR078C, strain ctf18, hits give low values 1.02 | S. cerevisiae deletion strains, locus YMR125W, strain sto1, hits give low values 1.03 | S. cerevisiae deletion strains, locus YMR129W, hits give low values 1.03 | S. cerevisiae deletion strains, locus YMR205C, strain PFK2, hits give low values 1.07 | S. cerevisiae deletion strains, locus YMR223W, strain ubp8, hits give low values 1.03 | S. cerevisiae deletion strains, locus YMR231W, strain pep5, hits give low values 1.02 | S. cerevisiae deletion strains, locus YMR263W, strain SAP30, hits give low values 1 | S. cerevisiae deletion strains, locus YMR307W, strain GAS1, hits give low values 1.02 | S. cerevisiae deletion strains, locus YNL067W, strain RPL9B, hits give low values 1 | S. cerevisiae deletion strains, locus YNL071W, strain lat1, hits give low values 1.02 | S. cerevisiae deletion strains, locus YNL128W, strain TEP1, hits give low values 1.02 | S. cerevisiae deletion strains, locus YNL153C, strain GIM3, hits give low values 1 | S. cerevisiae deletion strains, locus YNL183C, strain NPR1, hits give low values 0.956 | S. cerevisiae deletion strains, locus YNL209W, strain ssb2, hits give low values 1.02 | S. cerevisiae deletion strains, locus YNL233W, strain BNI4, hits give low values 0.983 | S. cerevisiae deletion strains, locus YNL248C, strain rpa49, hits give low values 1.01 | S. cerevisiae deletion strains, locus YNL250W, strain rad50, hits give low values 1.01 | S. cerevisiae deletion strains, locus YNL271C, strain bni1, hits give low values 1.02 | S. cerevisiae deletion strains, locus YNL298W, strain CLA4, hits give low values 1.02 | S. cerevisiae deletion strains, locus YNL307C, strain MCK1, hits give low values 1.02 | S. cerevisiae deletion strains, locus YNL322C, strain KRE1 (second series), hits give low values 1.01 | S. cerevisiae deletion strains, locus YNL322C, strain KRE1, hits give low values 1.01 | S. cerevisiae deletion strains, locus YNR049C, strain mso1, hits give low values 1.03 | S. cerevisiae deletion strains, locus YNR052C, strain pop2, hits give low values 1.02 | S. cerevisiae deletion strains, locus YOL006C, strain TOP1, hits give low values 1.05 | S. cerevisiae deletion strains, locus YOL012C, strain htz1 0.803 | S. cerevisiae deletion strains, locus YOL147C, strain pex11, hits give low values 1.01 | S. cerevisiae deletion strains, locus YOR001W, strain rrp6, hits give low values 1 | S. cerevisiae deletion strains, locus YOR061W, strain CKA2, hits give low values 1.02 | S. cerevisiae deletion strains, locus YOR069W, strain VPS5, hits give low values 1.01 | S. cerevisiae deletion strains, locus YOR070C, strain gyp1, hits give low values 1.02 | S. cerevisiae deletion strains, locus YOR080W, strain dia2, hits give low values 1.02 | S. cerevisiae deletion strains, locus YOR083W, strain WHI5, hits give low values 0.992 | S. cerevisiae deletion strains, locus YOR106W, strain vam3, hits give low values 1.01 | S. cerevisiae deletion strains, locus YOR136W, strain idh2, hits give low values 1.02 | S. cerevisiae deletion strains, locus YOR144C, strain elg1, hits give low values 1.01 | S. cerevisiae deletion strains, locus YOR184W, strain ser1, hits give low values 1.04 | S. cerevisiae deletion strains, locus YOR231W, strain MKK1, hits give low values 1.01 | S. cerevisiae deletion strains, locus YOR265W, strain rbl2, hits give low values 1.02 | S. cerevisiae deletion strains, locus YOR270C, strain vph1, hits give low values 1.02 | S. cerevisiae deletion strains, locus YOR290C, strain snf2, hits give low values 1.01 | S. cerevisiae deletion strains, locus YOR316C, strain cot1, hits give low values 1.01 | S. cerevisiae deletion strains, locus YPL051W, strain arl3, hits give low values 0.996 | S. cerevisiae deletion strains, locus YPL055C, strain LGE1, hits give low values 1.02 | S. cerevisiae deletion strains, locus YPL078C, strain atp4, hits give low values 0.991 | S. cerevisiae deletion strains, locus YPL106C, strain sse1, hits give low values 1.06 | S. cerevisiae deletion strains, locus YPL240C, strain hsp82, hits give low values 1.03 | S. cerevisiae deletion strains, locus YPL241C, strain CIN2, hits give low values 1.01 | S. cerevisiae deletion strains, locus YPL256C, strain CLN2, hits give low values 0.99 | S. cerevisiae deletion strains, locus YPR119W, strain clb2, hits give low values 1.01 | S. cerevisiae deletion strains, locus YPR141C, strain kar3, hits give low values 1.01 | S. cerevisiae deletion strains, locus YPR163C, strain tif3, hits give low values 1.02 | S. cerevisiae deletion strains, locus YPR167C, strain met16, hits give low values 1.01 | S. cerevisiae deletion strains, strain wtn01, hits give low values 1.01 | S. cerevisiae strains, strain wild type, hits give low values 1.02
